# Data reported in PubChem BioAssay AID463173 (ICCB-Longwood Screening Facility, Harvard Medical School, 2010).
# Screen size: about 52,000 compounds; about 4,300 (8.3%) were called active. Rule as the data show it: active = survival mostly below about 52% (no sharp cut-off); inactive = mostly above about 56%. Shown is part of a subset that was picked to be rich in actives.
# Tested on: DeltatarO mutant
# Assay: S. aureus survival, RN4220 and DeltatarO strains – OD600, teichoic acid synthesis inhibitors, primary screen (AID 463173)
# Settings: S. aureus RN4220 wild type/DeltatarO growth, OD600, 18 h, hits give low values, screened at 18.75 µg/mL (by protocol)
row,SMILES,survival
1,Cc1cccc(N2CCN(C(=O)Cn3c(-c4cccs4)cc4ccccc43)CC2)c1C,78% (inactive)
2,CCN(C(=O)Cc1nc(-c2ccc(OC)cc2)no1)c1cccc(Cl)c1,83% (inactive)
3,Cc1ccc(CNC(=O)C(C)n2c(=O)cc(-c3ccccc3)c3c(C)nn(C)c32)cc1 (stereo unspecified),80% (inactive)
4,CCOc1ccc(C(=O)c2cn(Cc3cccc(OC)c3)c3cc4c(cc3c2=O)OCO4)cc1,72% (inactive)
5,O=C(O)CCc1ccc(-c2ccccc2)n1-c1cccc(Br)c1,65% (inactive)
6,CN(c1ccc(O)cc1)c1nc(-c2cccs2)cs1,1% (active)
7,COc1ccccc1N1CCN(C(=O)c2cn(C)c3ccc(S(=O)(=O)N4CCOCC4)cc3c2=O)CC1,84% (inactive)
8,COc1ccc(NC(=O)C2(c3cccs3)CCOCC2)cc1Cl,91% (inactive)
9,COc1ccccc1N1CCN(C(=O)Cn2cnc3onc(-c4ccc(F)cc4)c3c2=O)CC1,84% (inactive)
10,Cc1ccc(CNS(=O)(=O)c2cc3[nH]c(=O)c(=O)[nH]c3cc2C)cc1,47% (active)
11,Cc1cccc(NC(=O)c2ccc(F)c(S(=O)(=O)N3CCN(c4ccc(F)cc4)CC3)c2)c1,-1% (active)
12,Cc1ccc2oc(-c3ccc(C)c(NC(=O)c4ccc(C(C)(C)C)cc4)c3)nc2c1,136% (inactive)
13,Cc1ccc(C(=O)Nc2ccc(-n3c(C)nc4ccccc4c3=O)cc2)cc1[N+](=O)[O-],117% (inactive)
14,COc1cccc(NC(=O)Cn2c(=O)n(-c3cccc(OC)c3)c(=O)c3c4c(sc32)CCCC4)c1,107% (inactive)
15,COc1cc(Cn2c(=O)sc3ccccc32)ccc1OCCC(C)C,-2% (active)
16,Cc1cc(C)cc(OCC(=O)NCCc2nc3ccccc3[nH]2)c1,109% (inactive)
17,CN(c1ccc(C(=O)NCc2cccnc2)cc1)S(C)(=O)=O,73% (inactive)
18,CC(=NC1CC1)C1=C(O)c2ccccc2C1=O,92% (inactive)
19,Cc1ccccc1Nc1c(-c2ccc(Cl)s2)nc2c(C)cccn12,69% (inactive)

row,SMILES,survival
1,Cc1ccc2onc(CNC(=O)NCc3ccc(Cl)cc3)c2c1,77% (inactive)
2,Cc1ccc(Cl)cc1N1CCN(C(=O)C2CCN(S(=O)(=O)c3cn(C)cn3)CC2)CC1,98% (inactive)
3,O=C(COc1ccccc1Cl)Nc1nnc(S(=O)(=O)N2CCCCCC2)s1,70% (inactive)
4,CCCc1cc(=O)[nH]c(Nc2ccc(C)c(O)c2)n1,57% (inactive)
5,COc1ccc(N(C)C(=O)c2cc3c(s2)-c2c(C)cccc2OC3)c(OC)c1,-1% (active)
6,CC(=O)Nc1ccc(S(=O)(=O)Nc2ccc(-c3cn4c(C)csc4n3)cc2)cc1,89% (inactive)
7,Cc1cccc(-c2nc3nc(C)cc(N4CCN(c5ccccc5)CC4)n3n2)c1,60% (inactive)
8,Cc1cc(Cl)ccc1-n1c(CCC(=O)O)ccc1-c1cccs1,47% (active)
9,O=C1CC(c2ccccc2)Sc2nc3ccccc3n21 (stereo unspecified),66% (inactive)
10,O=c1c2ccccc2n(Cc2ccccc2Cl)c(=O)n1CCc1ccccc1,60% (inactive)
11,CCSc1ncc(Cl)c(C(=O)Nc2sc3c(c2C(=O)NC)CCCC3)n1,82% (inactive)
12,O=c1c(S(=O)(=O)c2ccccc2)cn(Cc2cccc(F)c2)c2cc(N3CCOCC3)c(F)cc12,78% (inactive)
13,CC(=O)Nc1ccc(S(=O)(=O)NC2=NCN(CCO)CN2)cc1,89% (inactive)
14,O=C(N1CCCC1)N1c2ccccc2Sc2ccccc21,111% (inactive)
15,CCOc1ccccc1NC(=O)C1=C(C)Nc2ncnn2C1c1cccs1 (stereo unspecified),37% (active)
16,Cc1cccc(C(=O)Nc2ccc(-c3nc4cc(C(C)C)ccc4o3)cc2)c1,34% (active)
17,Cc1ccccc1-c1nnc(CN2CCN(c3cc(Cl)ccc3C)CC2)o1,74% (inactive)
18,Cc1ccccc1C(=O)OCc1cc(=O)n2nc(C(C)C)sc2n1,81% (inactive)
19,Cc1ccccc1C(=O)Nc1ccc(S(=O)(=O)N2CCC(c3nc4ccccc4s3)CC2)cc1,40% (active)

row,SMILES,survival
1,CN1CCN(c2nc3c(S(=O)(=O)c4ccccc4)nnn3c3ccsc23)CC1,86% (inactive)
2,CCc1cccc(NC(=O)CN2C(=O)COc3ccc(S(=O)(=O)Nc4ccccc4)cc32)c1,82% (inactive)
3,Cc1ccc(NC(=O)CSc2nc(=O)n(CCCN(C)C)c3c2CCC3)cc1F,71% (inactive)
4,O=S(=O)(Nc1ccc(-c2ccc(N3CCCC3)nn2)cc1)c1ccc(Cl)cc1,102% (inactive)
5,COc1cc(C(=O)NCCOc2ccc(C)c(C)c2)cc(OC)c1OC,98% (inactive)
6,Cc1cn(C)c(CC(=O)N2CCN(c3ccccc3F)CC2)c1C(=O)O,89% (inactive)
7,Clc1cccc(CSc2nnc(C3CCNCC3)o2)c1,104% (inactive)
8,Cc1oc(-c2ccccc2Cl)nc1CS(=O)CC(=O)N1CCN(c2cccc(C(F)(F)F)c2)CC1 (stereo unspecified),131% (inactive)
9,CC1C(=O)NN=C1C(=O)N/N=C\c1cccnc1 (stereo unspecified),87% (inactive)
10,COc1ccc(Cl)cc1NC(=O)c1sc2nc(-c3ccc(OC)c(OC)c3)ccc2c1N,124% (inactive)
11,COc1cccc(CNc2ccc3c(c2)ncn3C)c1OC,122% (inactive)
12,COc1ccccc1N1CCN(c2nc3ccc(C)cc3nc2-n2nc(C)cc2C)CC1,-5% (active)
13,O=S(=O)(c1ccc(-c2csc(=Nc3ccc(F)cc3)n2CCCCCCO)cc1)N1CCCC1,56% (inactive)
14,COc1cc(SC)ccc1C(=O)N1CCn2c3c(c4cc(C)ccc42)CCCC31 (stereo unspecified),70% (inactive)
15,COc1ccc(OC)c(NC(=O)CCCc2nnc3n(C(C)C)c(=O)c4sccc4n23)c1,74% (inactive)
16,Cc1ccc(-c2cc3c(n2-c2ccc(C)cc2)CC(C)(C)CC3=O)cc1,74% (inactive)
17,O=C(NCc1ccc2c(c1)OCO2)c1ccc2c(c1)N(Cc1c(F)cccc1Cl)C(=O)c1ccccc1S2,86% (inactive)
18,CCOC(=O)c1c(NC(=O)CCCOc2ccc(C(C)(C)C)cc2)sc2c1CCC2,9% (active)
